The values that follow come from PubChem BioAssay AID1671192 (National Center for Advancing Translational Sciences (NCATS), 2021).

Records with an inconclusive call do not appear. Active and inactive are the calls of the source. The call rests on the fitted dose curve; in most records, active means well fitted curve in the direction sought with a large enough effect; inconclusive means small, poorly fitted or top-dose-only effect, or another doubt; inactive means no such curve, though single readings can be large or run the other way.

Sequence of Polyunsaturated fatty acid lipoxygenase ALOX15 (Homo sapiens) (P16050 whole entry, looked up): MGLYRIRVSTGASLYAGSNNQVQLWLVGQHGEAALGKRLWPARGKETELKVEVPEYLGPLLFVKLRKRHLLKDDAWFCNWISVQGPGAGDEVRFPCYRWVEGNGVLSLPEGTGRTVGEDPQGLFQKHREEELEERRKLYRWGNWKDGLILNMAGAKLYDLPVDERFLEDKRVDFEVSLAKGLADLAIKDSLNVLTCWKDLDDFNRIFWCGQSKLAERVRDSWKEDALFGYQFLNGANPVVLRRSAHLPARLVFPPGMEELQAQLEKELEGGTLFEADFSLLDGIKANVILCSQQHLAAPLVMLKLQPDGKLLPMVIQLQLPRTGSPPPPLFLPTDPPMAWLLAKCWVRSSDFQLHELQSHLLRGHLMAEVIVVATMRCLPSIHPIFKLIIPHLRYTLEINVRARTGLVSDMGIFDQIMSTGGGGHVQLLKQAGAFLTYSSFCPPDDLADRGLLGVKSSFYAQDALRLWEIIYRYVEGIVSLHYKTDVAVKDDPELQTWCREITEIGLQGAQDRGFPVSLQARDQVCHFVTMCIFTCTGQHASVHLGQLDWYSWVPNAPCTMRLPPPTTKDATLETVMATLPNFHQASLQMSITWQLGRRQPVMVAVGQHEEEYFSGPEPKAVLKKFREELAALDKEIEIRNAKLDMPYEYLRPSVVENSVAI

This experiment deals with Polyunsaturated fatty acid lipoxygenase ALOX15 (Homo sapiens) (UniProt P16050). Nature of the experiment: Counterscreen qHTS for inhibitors of human arachidonate 12S-lipoxygenase (ALOX12): ALOX15 Assay. Further: 0% is about no effect. The settings on record: purified ALOX15 enzyme activity; series mostly up to 110 µM; activity change, negative = inhibition: at the top concentration. In outline:
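Purified human ALOX15 (15hLO-1) at 40 nM in 25 mM HEPES, 0.01% Triton X-100, pH 7.5, preincubated with compound 15 min at RT. Then 50 uM arachidonic acid for 30 min; hydroperoxide detected by Fe-xylenol orange as the 573/405 nm absorbance ratio.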
Regarding `CN1CC(=O)N(C2CCCNC2)Cc2c1ncnc2N1CCSCC1` (stereo not given), the “activity change, negative = inhibition” value was -29.8% (inactive).

As to `CNCc1ccc(N2CCCC2)cc1`, the “activity change, negative = inhibition” value is 57.7% [at 233 µM] (inactive). With `O=C1NCc2ccccc2CC12CCN(Cc1cc(F)ccc1F)C2` (stereo not given), the “activity change, negative = inhibition” value was -20.4% [at 146 µM] (inactive). The result for `CCC(CO)Nc1ncnc2c1CN(C1CCCNC1)C(=O)CN2C` (stereo not given) reads -25.6% (inactive); that for `COc1ccc(CN2CCCC3(Cc4ccccc4CNC3=O)C2)cc1` (stereo not given), -6.45% [at 146 µM] (inactive). Take `CCOc1ccc(CN2CCC3(Cc4ccccc4CNC3=O)C2)cc1` (stereo not given): the “activity change, negative = inhibition” value was -15.1% [at 146 µM] (inactive). In the case of `CNCc1sc2ccccc2c1C`, the “activity change, negative = inhibition” value was -9.89% [at 233 µM] (inactive). Turning to `FC(F)(F)c1cccc(C2=NOC3(CCN(Cc4ccccc4)C3)C2)c1` (stereo not given), the “activity change, negative = inhibition” value was -12.7% (inactive). Consider `COc1ccc(-c2nc(C3CC3)nc3c2CN(C(=O)c2ccccc2F)CC3)cc1`, for which the “activity change, negative = inhibition” value is -9.97% (inactive). Regarding `CS(=O)(=O)N1CCC2(CC1)CN(Cc1ccc(O)cc1)Cc1ccccc1O2`, the “activity change, negative = inhibition” value is -7.74% (inactive). Turning to `C/C(=C\c1ccccc1)CN1CCCC12Cc1ccccc1CNC2=O` (stereo not given), the “activity change, negative = inhibition” value is -13.7% (inactive).

For the compound `CN1CC(=O)N(C2CCCNC2)Cc2c(NC3CCCCCC3)ncnc21` (stereo not given), the “activity change, negative = inhibition” value is -19% (inactive). With `O=Cc1ccccc1-c1ccc(OC(F)(F)F)cc1`, the “activity change, negative = inhibition” value is 0.731% [at 233 µM] (inactive). As for `O=C(c1ccc(C(F)(F)F)cc1)N1CCn2c(nnc2C2CCCNC2)C1` (stereo not given), the “activity change, negative = inhibition” value was -17.4% (inactive). As to `Cc1ccc(-c2cccc(CN)c2)cc1Cl`, the “activity change, negative = inhibition” value was -12.2% [at 146 µM] (inactive). With `CNC(C)c1c(F)cccc1F` (stereo not given), the “activity change, negative = inhibition” value is -21.6% [at 233 µM] (inactive). With `CCC(=O)N1Cc2ccccc2CC2(CCCCN2CC2CCOCC2)C1` (stereo not given) the figure was 15.2% (inactive). For `N#Cc1ccccc1CN1CCCC12Cc1ccccc1CNC2=O` (stereo not given), the “activity change, negative = inhibition” value was -0.198% [at 146 µM] (inactive).

For `O=C(c1ccc2c(c1)OCO2)N1CCC2(CC1)C(=O)Nc1ccccc12`, the “activity change, negative = inhibition” value is 1.58% [at 146 µM] (inactive).

On to `O=C1NC(=NC2CCCC2)C2(CCCN(Cc3ccsc3)C2)N1c1cc(F)cc(F)c1` (stereo not given), for which the “activity change, negative = inhibition” value was -2.59% (inactive).
